# Data as given in publication PMC5540273 (PLoS ONE, 2017).
# System: EPHA6
# Details: concentration: 1 μM, replicates: in singlicate; n = 1
# 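Further: KINOMEscan kinase panel screen.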
row,Structure (SMILES),%Inh [%]
1,CC(=O)N1CCN(c2ccc(Nc3nccc(-c4sc(C(C)C)nc4-c4cccc(NS(=O)(=O)c5cccc(Cl)c5)c4)n3)cn2)CC1 [GSK1660437],32
2,CN(C)S(=O)(=O)c1cc(-c2ccc3nccc(-c4cccc(S(N)(=O)=O)c4)c3c2)cnc1N [GSK1669921],18
3,O=C(NC1CCN(c2ccnc(Nc3ccc(F)cc3)n2)C1)c1cc2ccccc2s1 (stereo not shown) [GSK1379716],10
4,Cn1cc(-c2ccc3c(c2)CCN3C(=O)Cc2cccc(Cl)c2)c2c(N)ncnc21 [GSK2606590],17
5,FC(F)(F)c1ccc(/C=C/c2cncnc2Nc2ccc3[nH]c(Cc4ccccc4)nc3c2)cc1 [GW709199],0
6,Cl.c1ccc(-c2ccc3c(Nc4ccc5[nH]ccc5c4)ccnc3c2)nc1 [GW440138],54
7,c1ccc(-c2n[nH]cc2Nc2ccnc3ccccc23)nc1 [GW694077],0
8,CC(C)c1nc(-c2cccc(NS(=O)(=O)c3c(F)cccc3F)c2F)c(-c2ccnc(Nc3ccc(N4CCOCC4)nc3)n2)s1 [GSK2008607],94.7
9,COc1cc(Nc2nccc(N3CCC(NC(=O)c4cc5ccccc5s4)C3)n2)cc(OC)c1OC (stereo not shown) [GSK1379760],5
10,COc1cc(Nc2ncc3c(C)nc(-c4cc5ccccc5[nH]4)n3n2)cc(OC)c1OC [GW869516],0
11,Cn1cc(-c2[nH]c3cc(NC(=O)[C@H](N)C4CCCCC4)cc4c3c2C=NNC4=O)cn1,14
12,COC(=O)Nc1nc2ccc(Oc3ccc(NC(=O)Nc4cc(C(F)(F)F)ccc4F)cc3)cc2n1C.Cl [GW692089],84
13,CCS(=O)(=O)c1ccc(OC)c(Nc2nccc(-c3c(-c4cccc(NC(=O)c5c(F)cccc5F)c4)nn4ncccc34)n2)c1 [GSK326180],100
14,CCn1c(-c2nonc2N)nc2c(C#CC(C)(C)O)nc(OC[C@H](N)c3ccccc3)cc21 [GSK943949],0
15,CC(=O)Nc1nc2cnc(Nc3cc(NC(=O)c4cccc(C5(C#N)CC5)c4Cl)ccc3C)nc2s1,56
16,COc1ccc(CNC(=O)NC2CCN(c3ccnc(Nc4ccc(F)cc4)n3)CC2)cc1 [GSK1379788],0
17,O=C(O)C(F)(F)F.O=C(O)C(F)(F)F.O=c1[nH]ccc2nc(N[C@@H]3CCCNC3)nc(Nc3ccc(S(=O)(=O)N4CCOCC4)cc3)c12 [GSK2177277],62
18,Cc1occc1-c1ncc(OC[C@@H](N)Cc2c[nH]c3ccccc23)cc1-c1ccc2[nH]nc(C)c2c1.O=C(O)C(F)(F)F [GSK682037],49
19,CSc1cccc2c(-c3ccncn3)c(-c3ccc(F)cc3)nn12 [GW514786],0

row,Structure (SMILES),%Inh [%]
1,CN1CCN(Cc2cccc(-c3ccc4c(Nc5ccc(Oc6ccccc6)cc5)ccnc4c3)c2)CC1 [GW578342],7
2,COc1cccc(NC(=O)NC2CCN(c3ccnc(Nc4cc(OC)c(OC)c(OC)c4)n3)C2)c1 (stereo not shown) [GSK1379763],0
3,CN1CCN(CCCNc2nccc(-c3c(-c4ccc(F)cc4)nn4cc(C(F)(F)F)ccc34)n2)CC1 [GW621581],8
4,COc1cc(Nc2nccc(N3CCC(NC(=O)Nc4cccc(C(C)=O)c4)C3)n2)cc(OC)c1OC (stereo not shown) [GSK1379753],8
5,Cn1cc(-c2ccc3c(c2)CCN3C(=O)Cc2cccc(F)c2)c2c(N)ncnc21 [GSK2603358],15
6,Clc1ccc(-c2nn3ncccc3c2-c2ccnc(Nc3ccc4c(c3)OCCO4)n2)cc1 [GW829116],34
7,Cl.Cl.NCC(NC(=O)c1cc(-c2ccccc2)c(-c2ccnc3[nH]ccc23)s1)c1ccccc1 (stereo not shown) [GSK1321561],34
8,c1ccc(Oc2ccc(Nc3ccnc4cc(-c5ccc(CNCCN6CCOCC6)o5)ccc34)cc2)nc1 [GW567145],0
9,CC(C)(C)c1ccc2nccc(Nc3cccc(O)c3)c2c1 [GW856795],18
10,COc1ccc(-c2coc3ccc(-c4nnc(SCc5ccc(OC)c(C(F)(F)F)c5)o4)cc23)cc1,17
11,COc1cccc(C2=C(Nc3ccc(Cl)c(C(=O)O)c3)C(=O)NC2=O)c1 [SB-390769],2
12,O=C(Nc1n[nH]c2nc(-c3ccc(O)cc3)ccc12)C1CC1 [SB-710363],17
13,CNC(=O)c1ccccc1Nc1nc(Nc2ccc(N3CCOCC3)cc2)ncc1Cl.Cl [GSK1576028],65
14,COc1ccc(Nc2nccc(NCCNC(=O)c3cc4ccccc4s3)n2)cc1 [GSK1379896],0
15,COc1cc(Nc2nccc(-c3c(-c4cccc(NC(=O)c5c(F)cccc5F)c4)nn4ccccc34)n2)cc(OC)c1OC [GSK323521],3
16,Cc1ccc(C(=O)N2CC[C@@H](O)C2)cc1-n1c(C)cc(OCc2ccc(F)cc2F)c(Br)c1=O,0
17,Cc1ccc(S(=O)(=O)Nc2ccc(Nc3nccc(Nc4cccc5[nH]ncc45)n3)cc2)cc1 [GSK581271],0
18,COc1cc2c(cc1OCCN1CCNCC1)ncc1c3ccc(C#N)cc3[nH]c21,0
